# Laboratory results taken from PMC4336329 (PLoS ONE, 2015).
# The whole screen tested about 310,000 compounds, of which about 14,000 (4.5%) showed an effect of 50% or more. Effects have a minus sign here. This is one part of a sample in which strong results are shown more often than they occur.
# Molecular target: human ether-à-go-go-related gene (hERG) potassium channel (human, UniProt Q12809)
# Experiment: primary screen, population patch clamp on CHO cells stably expressing hERG; higher = less effect of the substance
# 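Note: peak tail current of the secondary pulse compared with the same well before compound.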
# human ether-à-go-go-related gene (hERG) potassium channel, sequence (Q12809 whole entry, looked up): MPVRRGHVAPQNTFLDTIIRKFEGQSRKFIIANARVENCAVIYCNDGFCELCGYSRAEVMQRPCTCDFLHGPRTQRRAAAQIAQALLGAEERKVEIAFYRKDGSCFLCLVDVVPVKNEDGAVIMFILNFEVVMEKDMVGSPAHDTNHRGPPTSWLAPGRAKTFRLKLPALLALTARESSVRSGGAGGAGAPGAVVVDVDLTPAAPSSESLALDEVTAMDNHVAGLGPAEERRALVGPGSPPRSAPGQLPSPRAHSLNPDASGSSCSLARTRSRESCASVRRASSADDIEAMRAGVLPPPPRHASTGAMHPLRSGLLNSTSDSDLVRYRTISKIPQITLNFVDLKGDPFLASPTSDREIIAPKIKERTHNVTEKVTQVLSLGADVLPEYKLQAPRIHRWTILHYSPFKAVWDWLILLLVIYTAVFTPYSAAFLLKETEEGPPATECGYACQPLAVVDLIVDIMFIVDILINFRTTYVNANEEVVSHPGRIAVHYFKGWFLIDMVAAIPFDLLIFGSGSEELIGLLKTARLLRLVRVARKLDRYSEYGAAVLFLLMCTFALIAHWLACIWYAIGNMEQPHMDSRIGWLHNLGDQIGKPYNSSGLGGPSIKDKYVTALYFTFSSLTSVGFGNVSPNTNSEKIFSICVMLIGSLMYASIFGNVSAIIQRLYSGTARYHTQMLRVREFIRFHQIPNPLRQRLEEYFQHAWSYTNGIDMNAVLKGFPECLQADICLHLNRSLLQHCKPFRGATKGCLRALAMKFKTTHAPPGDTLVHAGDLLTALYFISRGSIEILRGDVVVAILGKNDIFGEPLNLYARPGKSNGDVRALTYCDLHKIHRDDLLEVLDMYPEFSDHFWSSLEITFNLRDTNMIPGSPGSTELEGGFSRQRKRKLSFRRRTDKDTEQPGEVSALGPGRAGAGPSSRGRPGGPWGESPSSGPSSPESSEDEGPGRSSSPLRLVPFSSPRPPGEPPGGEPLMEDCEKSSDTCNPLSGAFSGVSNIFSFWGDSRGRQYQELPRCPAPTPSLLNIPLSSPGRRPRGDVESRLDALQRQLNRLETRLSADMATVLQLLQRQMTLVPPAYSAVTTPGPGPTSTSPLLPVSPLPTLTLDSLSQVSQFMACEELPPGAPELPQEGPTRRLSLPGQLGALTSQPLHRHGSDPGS
row,SMILES,"hERG current change (%, negative = inhibition) at 10uM [%]"
1,CC1CCN(c2ccc3nnc(CCC(=O)NC(C)C)n3n2)CC1,2.67
2,CCn1c(=O)c2c(nc3n2CCCN3CCc2ccc(OC)c(OC)c2)n(C)c1=O,-5.18
3,CCOc1ccc(N2CC(C(=O)N3CCc4ccccc43)CC2=O)cc1 (stereo not drawn),-47.6
4,O=C(Oc1ccc(-c2nnco2)cc1)N1CCOCC1,1.23
5,CCC(N=c1cc(-c2ccc(OC)c(OC)c2)oc2ccc(C)cc12)C(=O)O (stereo not drawn),-20.7
6,CCCCOC(=O)Nc1ccc(C(=O)OCCC)cc1,-12.9
7,COc1ccc(CCNCC(O)COc2cccc(C(C)=O)c2)cc1OC.O=C(O)C(=O)O (stereo not drawn),-0.028
8,CCOc1ccc(N2CC(C(=O)N3CCCc4ccccc43)CC2=O)cc1 (stereo not drawn),-62.6
9,C=CCn1cccc(C(=O)Nc2ccc(C)cc2)c1=O,-7.96
10,Cc1ccc(NC(=O)/C(=C/c2cccc([N+](=O)[O-])c2)NC(=O)C2CCCCC2)c(C)c1,-18.7
11,Cl.O=C(Cc1ccccc1)NC1CCN(Cc2ccccc2)CC1,1.21
12,CC1CN(S(=O)(=O)c2cccc(C(=O)NCCCn3ccnc3)c2)CC(C)O1.Cl (stereo not drawn),6.18
13,C/C(CC(=O)NC1CCCCCC1)=N\NC(=O)c1cnccn1,2.01
14,COc1ccc(-c2ocnc2C(=O)NCc2nn(-c3ccccc3)nc2C)cc1,5.05
15,COc1ccc(-n2nc(C(=O)NCC(=O)NCCCN3CCCCCC3)c3ccccc3c2=O)cc1Cl,-56
16,O=C(c1cnc2n(c1=O)CCS2)N1CCN(c2ccccc2F)CC1,-5.65
17,COc1ccc(C[C@H]2CN3C(=NC[C@@H]3C(C)C)N2CCNC(=O)CCC2CCCCC2)cc1,-80.4
18,COc1ccc2ncc(S(=O)(=O)c3ccccc3)c(N3CCC4(CC3)OCCO4)c2c1,-63.3
19,CCOc1cc(/C=N/NC(=O)CN2CCCCC2)ccc1OCc1ccc(Cl)cc1,7.37
20,O=C(C1=C[C@@H](c2ccc(C(F)(F)F)cc2)C[C@@H](OCCCCO)O1)N1CCCCCCC1,-51.3

row,SMILES,"hERG current change (%, negative = inhibition) at 10uM [%]"
1,Cc1occc1C(=O)n1nnc2ccccc21,-7.48
2,COc1ccc(CNC(=O)CCCOc2cc(=O)n(C)c3ccccc23)cc1,-19.2
3,CCCS(=O)(=O)N1CCCC(C(=O)N2CCC(Cc3ccccc3)CC2)C1 (stereo not drawn),-19.9
4,c1cc2c3c(cccc3c1)C(N1CCCCCC1)=N2,-67
5,CCN(CC(=O)Nc1ccccc1OC)C(=O)c1ccc(NS(=O)(=O)c2ccc(C(C)=O)cc2)cc1,0.13
6,O=C(CN1CCOCC1)Nc1cc(Cl)ccc1Cl,-32.5
7,COc1ccc(C(=O)N2CCC(n3c(C)nc4cc(F)ccc43)CC2)cc1OC,-69
8,COc1ccc(NC(=O)C2CCC(=O)N2S(=O)(=O)c2ccc(C)cc2)c(OC)c1 (stereo not drawn),-11
9,c1ccc(-c2nc3nc4ccccc4nc3n2Cc2ccco2)cc1,-61.2
10,CCC(C)Nc1nc(-c2ccccn2)nc2ccccc12 (stereo not drawn),-50.2
11,COc1ccc(CCNC(=O)C(=O)Nc2ccc3nc4n(c(=O)c3c2)CCCCC4)cc1OC,-27.3
12,Cc1ccccc1S(=O)(=O)Cc1ccc(C(=O)N2CCN(c3ccc(F)cc3)CC2)o1,-64.3
13,Cc1ccc(NC(=O)C2CCCN2C(=O)NC2CCCCC2)cc1 (stereo not drawn),8.72
14,CCC(=O)Nc1ccc(C(=O)Nc2ccc(OC)cc2[N+](=O)[O-])cc1,13.7
15,Cc1sc[n+](CC(=O)c2ccc(Br)cc2)c1C.[Br-],-12.7
16,Cc1ccc(NC(=S)NC2CCCC2)cc1C,14.8
17,COc1ccccc1Nc1nc(N)nc(CN2CCC(C)CC2)n1,-67.5
18,CN(C)P1(N(C)C)=Nc2c(c(N)nn2C)C(c2ccccc2)=N1,-6.87
19,COc1ccc(S(N)(=O)=O)cc1C(=O)OCCCOC(=O)c1cc(S(N)(=O)=O)ccc1OC,4.29
20,Cc1nn(-c2cc(N3CCOCC3)ccc2[N+](=O)[O-])c(=O)c2ccccc12,-4.66

row,SMILES,"hERG current change (%, negative = inhibition) at 10uM [%]"
1,CCN(CC)CCOC(=O)c1ccc(Cl)cc1.Cl,-42.7
2,COc1ccc(CNc2ccc3c(c2)ncn3-c2ccccc2OC)cc1,-23
3,COC(=O)C(C)n1cnc2c(nnn2-c2cccc(Cl)c2)c1=O (stereo not drawn),-13.4
4,CCn1cc(CN2CCCC(CO)(Cc3cccc(Cl)c3)C2)cn1 (stereo not drawn),-10.8
5,COc1cc(C(=S)N2CCOCC2)ccc1OS(=O)(=O)c1ccccc1[N+](=O)[O-],-1.24
6,O=S(=O)(Cc1ccccc1)N1CCN(C/C=C/c2ccccc2)CC1,-5.88
7,COCC(C)NC(=O)/C(=C/c1ccccc1)c1ccccc1 (stereo not drawn),-25
8,Cc1ccsc1C(=O)C1CCCN(Cc2cccc(OCCO)c2)C1 (stereo not drawn),-16.3
9,CC1Sc2ccc(S(=O)(=O)N3CCC(C(=O)N(C)Cc4ccco4)CC3)cc2NC1=O (stereo not drawn),-24.7
10,CC(NS(=O)(=O)c1ccc(Cl)cc1)C(=O)NCCC1=CCCCC1 (stereo not drawn),-5.41
11,Cc1ccc(Cl)cc1N1CCN(CC(O)COC(C)C)CC1.Cl (stereo not drawn),-63.7
12,CN(C)C(C)(C)/C=C/C(O)(c1ccccc1)c1ccccc1,-36.6
13,O=C(c1cccc(OC2CCN(C3CCCC3)CC2)c1)N1CCCCCCC1,-36
14,CC(=O)N1CCc2c(sc(NC(=O)C3COc4ccccc4O3)c2C(N)=O)C1 (stereo not drawn),-20
15,CC(C)OCCCn1c(=N)c(S(=O)(=O)c2ccccc2)cc2c(=O)n3ccccc3nc21,-43.6
16,COc1cc2cc(CCCOC(=O)c3ccc(C#N)cc3)oc(=O)c2cc1OC,-65
17,O=C(CNC(=O)c1cccc(OC(F)F)c1)OCc1cc(=O)n2cc(Br)ccc2n1,-55.2
18,Cc1cc(C(=O)N/N=C/c2ccco2)n[nH]1,31.6
19,Cc1ccc2nc(NC(=O)C3CCN(S(=O)(=O)c4cnc[nH]4)CC3)sc2c1,6.57
20,CC1CC(C)(C)CC(=O)C1C(=O)c1ccccc1 (stereo not drawn),16.4
